Bioassay records from PubChem BioAssay.
VP16 counter: Gal4-VP16 reporter inhibition counter-screen. Potency, µM (highest dose often 53.6 µM), inactives show at the top dose activity, negative = inhibition, most hits filed as inhibitors. 310,000 tested, 3.5% active. Drosophila S2 Gal4-VP16 UAS-luciferase, luminescence, 20 h;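 also: Gal4-VP16 expression switched on by copper sulfate through the metallothionein promoter; % is scaled to controls: 0 for no effect and ±100 for the full control effect; nearly all actives have a fitted effect of over 50% in size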
GLP1R cytotox: cytotoxic in the GLP-1 receptor inverse agonist counter-screen; HEK293 cAMP-luciferase reporter cells, luminescence, 24 h; Potency, µM (top dose mostly 38.3 µM), inactives show at the top dose activity change, negative = inhibition, actives largely listed as inhibitors; 410,000 tested, 0.13% active; AID 624418;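 also: loss of luciferase light is scored as toxicity; % is scaled to controls: 0 for no effect and ±100 for the full control effect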
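To flag toxic compounds, the library was rerun on cells for 24 hr at 37 deg C and 5% CO2. Viability-linked luminescence was captured 12 min after adding luciferase detection reagent.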
GLP1R ag: activates the human GLP-1 receptor; P43220; HEK293 GLP-1R CRE-luciferase, luminescence, 4-6 h; cells express a hypersensitive GLP-1R form; Potency, µM (highest dose often 45.6 µM), inactives show top-dose activation, hits mostly activators; 380,000 tested, 0.007% active; also: % of control where 0% means no effect
GLP1R inv ag: GLP-1 receptor (human) inverse agonism; P43220; HEK293 GLP-1R CRE-luciferase, luminescence, 24 h; GLP-1R form is constitutively active; Potency, µM (highest dose often 38.3 µM), for inactives: top-dose activity change, negative = inhibition, actives largely listed as inhibitors; 410,000 tested, 1.6% active; AID 624417; also: % is scaled to controls: 0 for no effect and ±100 for the full control effect; nearly all actives have a fitted effect of over 55% in size
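Assay principle: reduced luminescence from a cAMP-responsive reporter in HEK293 cells co-expressing a constitutively active GLP-1R. Conditions: 24 hr compound incubation, 37 deg C, 5% CO2.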
RORgamma inh: inhibitors of mouse ROR gamma transcriptional activity. 310,000 tested, 5.4% active. Potency, µM (doses to about 53.6 µM), for the others: top-dose activity change, negative = inhibition, usual class: inhibitors. Drosophila S2 Gal4-RORgamma UAS-luciferase reporter, 20 h. AID 2551. P51450; also: % is scaled to controls: 0 for no effect and ±100 for the full control effect; nearly all actives have a fitted effect of over 60% in size
Target sequence (P51450 whole entry, looked up, the tested form may be a part): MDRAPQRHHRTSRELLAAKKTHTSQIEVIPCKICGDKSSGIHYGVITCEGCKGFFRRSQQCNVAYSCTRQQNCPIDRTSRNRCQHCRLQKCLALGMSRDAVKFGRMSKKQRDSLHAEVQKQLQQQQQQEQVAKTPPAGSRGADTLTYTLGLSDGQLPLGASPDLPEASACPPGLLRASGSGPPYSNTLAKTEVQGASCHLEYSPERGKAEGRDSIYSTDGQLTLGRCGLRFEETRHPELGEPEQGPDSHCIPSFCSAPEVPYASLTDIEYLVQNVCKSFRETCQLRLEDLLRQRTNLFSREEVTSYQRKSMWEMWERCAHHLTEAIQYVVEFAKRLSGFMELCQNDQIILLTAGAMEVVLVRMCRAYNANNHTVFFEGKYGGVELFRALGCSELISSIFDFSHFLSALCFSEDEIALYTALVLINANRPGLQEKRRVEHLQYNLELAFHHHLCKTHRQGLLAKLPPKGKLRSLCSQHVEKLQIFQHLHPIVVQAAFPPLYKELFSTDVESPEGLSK
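Compounds are pin-transferred onto Drosophila Schneider cells expressing a copper-inducible Gal4–ROR gamma transactivation domain fusion. After 1 hr, copper sulfate is added to 700 uM final; luciferase is read 20 hr later.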
* = called active by the depositor; ? = inconclusive; · = not tested or not shown; ! = not confirmed by another sample; [ ] = remark or other dose. Sampled rows, rich in hits. Any-hit rate of the full collection: about 5.9%. Calls follow the shape of the dose curve; as a rule, active = well fitted curve in the direction sought with a large enough effect; inconclusive = small, poorly fitted or top-dose-only effect, or another doubt; inactive = no such curve, though single readings can be large; an effect the other way counts as inactive or inconclusive. Potency is read from the fitted curve at half-maximal effect.

SMILES	VP16 counter	GLP1R cytotox	GLP1R ag	GLP1R inv ag	RORgamma inh
CC(Cc1ccccc1)NCCn1cnc2c1c(=O)n(C)c(=O)n2C (stereo unspecified)	·	·	-4%[96 µM]	·	·
COC(=O)C[C@]1(C(=O)OC)CN(C#N)N(c2ccc(Cl)cc2)C12c1ccccc1-c1ccccc12	3.2µM*	1.1µM*	-4%	?	5.6µM*
CCN(CC)C(=O)c1ccc(NC(=O)COc2ccc([N+](=O)[O-])cc2Cl)cc1	-2%	-1%	0%	?	33%
Cc1ccc(N2CCN(C(=O)C3CCC(CNS(=O)(=O)c4ccc(Br)s4)CC3)CC2C)cc1 (stereo unspecified)	·	-8%	·	?	·
O=C(c1ccc(Cl)cc1)c1cn(Cc2ccccc2)c2cc3c(cc2c1=O)OCCO3	·	-15%	·	?	·
CN(C)c1ccc(CNC(=O)Cn2c(=O)oc3cc(S(=O)(=O)N4CCCCCC4)ccc32)cc1	·	11%	·	?	·
Cc1cc(C)c(OCC(=O)Nc2nc(-c3ccccn3)cs2)c(C)c1	?	?	-2%	?	2.8µM*
Cc1ccc(C(=O)CC(=O)c2cccc(F)c2)c(O)c1	?	26%	0%	?	11µM*
Cc1ccc([C@H]2C[C@@H](O)[C@H](n3cc(COC(=O)c4ccccc4)nn3)CN2C(=O)C2CCCCC2)cc1	·	-19%	5%	?	·
O=C(CSc1nnnn1-c1ccccc1)Nc1ccc(N2CCOCC2)c(Cl)c1	2%	-9%	4%	-9%	?
CN1CC(CNC(=O)OCc2ccccc2)CC2c3cccc4c3c(cn4C)CC21 (stereo unspecified)	?	·	·	·	16µM*
Oc1cc(Cl)cc(Cl)c1	-1%	·	·	·	28%
C[C@]12CC[C@@H]3c4ccc(OC(=O)N(CCCl)CCCl)cc4CC[C@H]3[C@@H]1CC[C@@H]2OP(=O)(O)O	·	·	1%	·	·
CN(C)c1ccc(P(=S)(N(C)C)N(C)C)cc1	2%	2%	0%	?	?
CCOC(=O)C(SP(=S)(OC)OC)c1ccccc1 (stereo unspecified)	?	·	·	·	13µM*
Cc1ccc(Nc2cc(C)nc3ccc(C)cc23)cc1	1%	?	4%	?	-11%
O=C(/C=C/c1ccc(Br)cc1)c1ccc(NC2=NCCCS2)cc1	?	?	-4%	5µM*	?
COC(=O)c1ccc(N2C(=O)CC(N3CCC(n4c(=O)[nH]c5ccccc54)CC3)C2=O)cc1 (stereo unspecified)	-7%	58%	-1%	3%	30%
O=C(N[C@@H]1N=C(c2ccccc2F)c2cccc3c2N(CC3)C1=O)c1cc2ccccc2[nH]1	·	·	-8%	·	·
CN(C)c1ccc(N=O)cc1	5.6µM*	·	·	·	2.2µM*
CC(C)N1CC=C(c2c[nH]c3ccccc23)CC1	-21%	-18%	-18%	?	?
C[C@@H]1CN([C@H](C)CO)C(=O)c2c(c3ccccc3n2C)-c2ccccc2CO[C@@H]1CN(C)Cc1ccc(O)cc1	·	?	-8%	?	·
O=C(CCl)N(c1ccccc1)C1CCS(=O)(=O)C1 (stereo unspecified)	?	?	-29%	?	18µM*
C[C@]12N[C@@H](Cc3ccccc31)c1ccccc12	-17%	·	·	·	-16%
COc1ccc(C(=O)Oc2c(Sc3ccccc3)c(C)nn2-c2ccccc2)c(OC)c1	·	?	·	13µM*	·
SMILES	VP16 counter	GLP1R cytotox	GLP1R ag	GLP1R inv ag	RORgamma inh
O=C(NC(=S)N1C[C@H]2C[C@H](C1)c1cccc(=O)n1C2)c1ccc(Cl)cc1	?	2%	-1%	-1%	4.5µM*
Fc1ccc(C(OCCN2CCCC2)c2ccc(F)cc2)cc1	-8%	-9%	-5%	?	-36%
N#CCBr	-3%	·	·	·	6%
CCCCNc1cc(C)nc(NCc2ccccc2)n1	7.1µM*	11µM*	9%	?	?
COc1ccc(-c2noc(=O)n2Cc2cc(C)ccc2C)cc1	2%	-26%	9%	11µM*	4%
CCOC(=O)N1CCN(C(=O)c2ccc3c(=O)n(CCC4=CCCCC4)c(=S)[nH]c3c2)CC1	14µM*	-8%	-10%	?	-26%
Fc1ccc(C(OCCN2CCN(CCCc3ccccc3)CC2)c2ccc(F)cc2)cc1	32µM*!	·	-1%	·	28µM*!
CCCn1nnnc1NC(=O)c1ccc2ccccc2c1	1µM*	?	-10%	?	1.6µM*
